Measurements from article PMC9838217, “Structure of SALL4 zinc finger domain reveals link between AT-rich DNA binding and Okihiro syndrome”.
Positions count from the first letter of the chain named.

Legend:
Assay in all cases: HT-SELEX; high values mean tight binding
Details in all cases: protein: recombinant; vector His6-GST; dsDNA, one strand shown
SALL4 ZFC4 WT (HT-SELEX) = molecular target: T1, SALL4 ZFC4 WT (HT-SELEX) (Mus musculus, UniProt Q8BX22 870-940)
T1 sequence: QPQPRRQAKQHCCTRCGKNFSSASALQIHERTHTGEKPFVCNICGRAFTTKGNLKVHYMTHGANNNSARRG
Procedure, shortened: (§1)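 Binding signal is defined as the fold change of each canonical k-mer's read fraction versus the initial random library. Selections used 1 µg of purified recombinant mouse SALL4 zinc finger cluster 4 (residues 870–940) with library DNA (1.5 µg first cycle, 200 ng later) in 100 µl of 10 mM Tris–HCl pH 7.5, 50 mM NaCl, poly(dI-dC) and DTT, for 10 min at room temperature, followed by Ni2+ bead capture, washing and PCR. Up to 6 such cycles were run in triplicate before MiSeq sequencing and 6-mer scanning.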

[1] = molecular target: T2, SALL4 ZFC4 R900W (HT-SELEX) (Mus musculus, UniProt Q8BX22 870-940, R900W)
T2 sequence: T1 sequence with R31W
Procedure, shortened: as §1

[2] = molecular target: T3, SALL4 ZFC4 G921D (HT-SELEX) (Mus musculus, UniProt Q8BX22 870-940, G921D)
T3 sequence: T1 sequence with G52D
Procedure, shortened: as §1

Sequence | binding signal (SALL4 ZFC4 WT (HT-SELEX)) [fold-change vs cycle 0] | binding signal [1] [fold-change vs cycle 0] | binding signal [2] [fold-change vs cycle 0]
CTGGAC | 0.396 ± 0.0407 | 0.495 ± 0.0552 | 0.584 ± 0.0722
CTAAGC | 0.7 ± 0.0291 | 0.793 ± 0.0207 | 0.857 ± 0.014
AAACTG | 1.1 ± 0.0398 | 1.2 ± 0.0458 | 1.17 ± 0.0583
AAACTC | 1.19 ± 0.0627 | 1.3 ± 0.0461 | 1.28 ± 0.0858
ACTAGA | 1.39 ± 0.0596 | 1.52 ± 0.0902 | 1.41 ± 0.142
AAGGTA | 1.42 ± 0.048 | 1.59 ± 0.0717 | 
ATCTAA | 2.02 ± 0.105 | 2.01 ± 0.101 | 1.83 ± 0.191
AACTGA | 1.35 ± 0.0349 | 1.44 ± 0.0702 | 
AAGATG | 1.395 ± 0.00326 | 1.5 ± 0.0687 | 
AGCGAG | 0.337 ± 0.0112 | 0.393 ± 0.0228 | 0.519 ± 0.0797
ACATGT | 1.28 ± 0.0279 | 1.4 ± 0.0207 | 
AAGGGT | 0.858 ± 0.0423 | 1.01 ± 0.023 | 
CATGAA | 1.36 ± 0.0383 | 1.4 ± 0.0692 | 
ACTTCA | 1.4 ± 0.0494 | 1.53 ± 0.0862 | 
AATCAG | 1.32 ± 0.0871 | 1.38 ± 0.0901 | 
AGCATA | 1.26 ± 0.0848 | 1.27 ± 0.0243 | 
AAACGA | 1.06 ± 0.0291 |  | 
CCGAAA | 0.495 ± 0.0231 | 0.559 ± 0.0265 | 0.66 ± 0.0717

Sequence | binding signal (SALL4 ZFC4 WT (HT-SELEX)) [fold-change vs cycle 0] | binding signal [1] [fold-change vs cycle 0] | binding signal [2] [fold-change vs cycle 0]
AATCCT | 1.47 ± 0.0694 | 1.58 ± 0.0929 | 
CCTATA | 1.35 ± 0.0444 | 1.4 ± 0.0411 | 
ATAGTG | 1.28 ± 0.0269 | 1.33 ± 0.0375 | 1.31 ± 0.0797
ACTAGG | 0.871 ± 0.0329 | 1.01 ± 0.0248 | 
AAACGC | 0.392 ± 0.00979 | 0.449 ± 0.0166 | 0.58 ± 0.0501
AAAATA | 3.77 ± 0.346 | 2.25 ± 0.159 | 1.96 ± 0.218
GAAAAC | 1.08 ± 0.0562 | 1.19 ± 0.062 | 
AGGTAA | 1.45 ± 0.0617 | 1.58 ± 0.118 | 
AGTCAG | 0.822 ± 0.0342 | 0.958 ± 0.0579 | 
AGCTTC | 0.709 ± 0.0328 | 0.839 ± 0.0164 | 0.895 ± 0.0229
AATACC | 1.3 ± 0.0373 | 1.33 ± 0.0245 | 
AACTAG | 1.31 ± 0.0615 | 1.4 ± 0.0768 | 
CTATAC | 1.32 ± 0.0145 | 1.46 ± 0.0569 | 1.37 ± 0.0569
GATCAA | 1.21 ± 0.0612 | 1.36 ± 0.014 | 
ATGTAG | 1.34 ± 0.0549 | 1.41 ± 0.0727 | 
GATGAA | 1.45 ± 0.0431 | 1.54 ± 0.0399 | 1.43 ± 0.0787
CTTGGA | 0.806 ± 0.0506 | 0.948 ± 0.0291 | 0.984 ± 0.0463
CTCTTC | 1.02 ± 0.0449 | 1.24 ± 0.0397 | 
